Read-out in test [1]: Human Leukocyte Antigen - DR isotype (HLADR), HLA-DRA (gene 3122)
Briefly: BSK_3C_HLADR: BioMAP Diversity Plus: 3C Assay for Human Leukocyte Antigen - DR isotype (HLADR) Biomarker Activity (AID 2283019).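 As to outcome: ELISA of cell-surface HLA-DR on HUVEC 24 h after dosing.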 Particulars: primary human endothelial cells (HUVEC); actives raise or lower the signal. The essentials: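 Compound added to primary HUVEC cultures, 24 h incubation, then HLA-DR determined by ELISA; endpoint derived by bidirectional fitting relative to DMSO negative control.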

Read-out in test [2]: Interleukin-8 (IL8), CXCL8 (gene 3576)
Briefly: BSK_3C_IL8: BioMAP Diversity Plus: 3C Assay for Interleukin-8 (IL8) Biomarker Activity (AID 2283020). As to conditions: primary human endothelial cells (HUVEC); actives raise or lower the signal. The essentials: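 HUVEC, 3C stimulation; 24 h compound exposure; IL-8 read by ELISA; gain or loss of signal fitted relative to DMSO control.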

Read-out in test [3]: Monokine induced gamma interferon (MIG), CXCL9 (gene 4283)
Put plainly: BSK_3C_MIG: BioMAP Diversity Plus: 3C Assay for Monokine induced gamma interferon (MIG) Biomarker Activity (AID 2283021).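 As to AC50: MIG protein level measured by immunoassay in the treated endothelial cultures.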 As to conditions: primary human endothelial cells (HUVEC); actives raise or lower the signal. The essentials:
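HUVEC, 3C system; 24 h chemical exposure; MIG by ELISA; bidirectional fit vs DMSO baseline.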

Test [4] concerns the target human Vitamin D Receptor (VDR), VDR (gene 7421) (UniProt P11473). Put plainly: ATG_VDR_TRANS: Attagene TRANS-FACTORIAL HepG2 Assay for human Vitamin D Receptor (VDR) (AID 2283022; active = hit-call score of the fitted dose curve at least 0.9, where 1 is the maximum). Put shortly: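 Multiplexed TRANS reporter in HepG2; 24 h treatment; reporter mRNA by RT-PCR plus capillary electrophoresis; upregulation scored relative to DMSO.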
A short description of test [5]: BSK_3C_SRB: Viability Assessment in the BioMAP Diversity Plus: 3C Assay (AID 2283023).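 Also: fitted both ways against DMSO so a hit may be signal rise or drop.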 As to conditions: primary human endothelial cells (HUVEC). The essentials:
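Overt cytotoxicity is gauged in parallel confluent HUVEC cultures by SRB total-protein staining at the time of biomarker measurement, 24 h after dosing. Gain or loss of signal is fitted versus DMSO.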

Read-out in test [6]: Matrix Metallopeptidase 1 (MMP1), MMP1 (gene 4312)
Briefly: BSK_BE3C_MMP1: BioMAP Diversity Plus: BE3C Assay for Matrix Metallopeptidase 1 (MMP1) Biomarker Activity (AID 2283024). As to conditions: primary human bronchial epithelial cells; actives raise or lower the signal. The essentials: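 ELISA read-out of MMP1 in human lung bronchial epithelial primary cultures, 24 h post-dose; bidirectional curve fit vs DMSO baseline, gain or loss of signal scored.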

A short description of test [7]: BSK_3C_Vis: BioMAP Diversity Plus: 3C Assay for Morphology Visualization (AID 2283025).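 Also: fitted both ways so gain or loss versus DMSO counts.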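 As to AC50: cells imaged 24 h after dosing.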 Particulars: primary human endothelial cells (HUVEC). Put shortly: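 HUVEC, 3C system; light microscopy of morphology at 24 h post-dose. Bidirectional fit vs DMSO baseline. Secondary readout, background-control function.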
Read-out in test [8]: Pselectin, SELP (gene 6403)
Briefly: BSK_4H_Pselectin: BioMAP Diversity Plus: 4H Assay for Pselectin Biomarker Activity (AID 2283026). As to conditions: primary human endothelial cells (HUVEC); actives raise or lower the signal. Put shortly:
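HUVEC, 24 h chemical exposure; P-selectin read by ELISA. Bidirectional curve fit vs DMSO baseline; gain or loss of signal scored.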

A short description of test [9]: BSK_4H_SRB: Viability Assessment in the BioMAP Diversity Plus: 4H Assay (AID 2283027).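 Also: cells exposed to compound for 24 h before staining.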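 As to AC50: curves fitted both ways versus DMSO so AC50 may be loss or gain.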 As to conditions: primary human endothelial cells (HUVEC). The essentials: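 Cytotoxicity read-out in primary human endothelial cells: after 24 h compound exposure, cells were TCA-fixed (10%), stained with 0.1% SRB and absorbance taken at 560 nm. Values fitted in both directions relative to DMSO.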

Test [10] in a line: BSK_BE3C_SRB: Viability Assessment in the BioMAP Diversity Plus: BE3C Assay (AID 2283028).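 Also: measured 24 h after chemical dosing.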 Particulars: primary human bronchial epithelial cells. Put shortly:
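SRB total-protein staining (0.1%, after TCA fixation) of chemically dosed human bronchial epithelial primary cells at 24 h; DMSO serves as the negative control for bidirectional curve fitting.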

Several values for one entry are separate records, joined by “and”; a condition that tells them apart may be missing. Equal entries are not always repeated. Inconclusive results are not listed. Some compounds were tested as several samples or in several runs, with calls that do not always agree. Activity calls are given as the source filed them. The calls were made as follows, unless noted: active = hit-call score of the fitted dose curve at least 0.9, where 1 is the maximum; inactive = score below 0.9.

human Vitamin D Receptor (VDR), VDR (gene 7421), sequence (P11473 whole entry, looked up): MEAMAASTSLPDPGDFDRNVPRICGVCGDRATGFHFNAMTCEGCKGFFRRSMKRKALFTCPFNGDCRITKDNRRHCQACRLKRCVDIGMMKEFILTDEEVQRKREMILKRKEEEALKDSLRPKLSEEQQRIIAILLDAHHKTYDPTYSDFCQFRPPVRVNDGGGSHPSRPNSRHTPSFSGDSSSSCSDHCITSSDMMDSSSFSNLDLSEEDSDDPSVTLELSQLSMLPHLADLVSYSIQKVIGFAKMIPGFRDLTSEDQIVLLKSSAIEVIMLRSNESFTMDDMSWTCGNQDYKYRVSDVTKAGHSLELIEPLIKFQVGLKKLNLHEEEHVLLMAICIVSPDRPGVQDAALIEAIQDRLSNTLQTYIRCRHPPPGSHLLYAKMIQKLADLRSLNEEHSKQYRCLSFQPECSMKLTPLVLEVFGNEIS

The term AC50 denotes the concentration at which the activity in the assay is half-maximal. Consider `OC(c1ccc(Cl)cc1)(c1cncnc1)c1ccccc1Cl` (centres undefined), for which the concentration at half-maximal activity (AC50) in test [1] is 10.8 µM (active); in test [5] it was 26 µM (active); in test [7], 9.8 µM (active); in test [8], 23.9 µM (active). Besides, the result in [2], in test [3], in test [4], in test [6] and in test [9] was inactive.

Take `CC(C)(C)c1ccc(CSc2cnn(C(C)(C)C)c(=O)c2Cl)cc1`: the AC50 in test [1] is 3.97 µM (active); in test [2], 7.27 µM (active); in test [5], 10.9 µM (active); in [7], 15.2 µM (active); in test [9] it was 16.5 µM (active). For the same compound, the outcome in [3] and in [4] was inactive.

Take `COc1cnc(OC)n2nc(NS(=O)(=O)c3c(OCC(F)F)cccc3C(F)(F)F)nc12`: the result in [1], in [2], in test [3], in test [5], in test [7] and in [9] was inactive. Besides, in test [2], the AC50 is 0.016 µM (active).

For the compound `C=CC1(C)OC(=O)N(c2cc(Cl)cc(Cl)c2)C1=O` (centres undefined), the result in [1], in test [2], in [3], in test [4], in [5] and in test [6] was inactive. Moreover, the result in [7] and in test [9] was inactive.

Turning to `CNC(=S)S`, the concentration at half-maximal activity (AC50) was 20 µM (active) in test [1], 13.3 µM (active) in test [5], 13.2 µM (active) in test [7] and 20 µM (active) in test [9]. For the same compound, the outcome in test [2], in [3] and in test [4] was inactive.

Regarding `COC(=O)c1ccccc1C(=O)OC`, the outcome in [1], in test [2], in test [3], in [4], in test [5] and in test [7] was inactive. The result in [9] was inactive.

As to `Cc1ccc(-c2c(Cl)nc(C#N)n2S(=O)(=O)N(C)C)cc1`, the AC50 in [1] is 20 µM (active); in test [2], 15.8 µM (active); in [5], 26.1 µM (active); in [7], 15.2 µM (active); in test [9] it was 25.5 µM (active). The result in test [3] and in test [4] was inactive.

Regarding `O=C(Nc1ccccc1)Nc1ccnc(Cl)c1`, in [1], the half-maximal activity concentration (AC50) is 20 µM (active). Further, the result in test [2], in test [3], in [4], in test [5], in test [7] and in [8] was inactive. The outcome in test [9] was inactive.

As to `N#Cc1nn(-c2c(Cl)cc(C(F)(F)F)cc2Cl)c(N)c1S(=O)C(F)(F)F` (centres undefined), the half-maximal activity concentration (AC50) in test [1] is 14 µM (active); in [2] it was 27.8 µM (active); in [5] it was 32.8 µM (active); in test [7] it was 37.5 µM (active); in test [9] it was 33.5 µM (active). For the same compound, the outcome in test [3], in [4] and in test [6] was inactive.

Turning to `COc1nc(NC(C)C)nc(NC(C)C)n1`, the result in test [1], in [2], in [3], in test [4], in test [5] and in test [6] was inactive. For the same compound, the result in [7], in test [8] and in [9] was inactive.

For the compound `CN(C)C(=S)SSC(=S)N(C)C`, the AC50 in test [1] is 14.9 µM (active); in test [2] it was 31.7 µM (active); in [3] it was 33.6 µM (active); in test [7], 16.3 µM (active); in test [9], 25.7 µM (active). The call in test [4] and in test [5] was inactive.

`Cc1c(F)c(F)c(COC(=O)C2C(/C=C(\Cl)C(F)(F)F)C2(C)C)c(F)c1F` (centres undefined): the half-maximal activity concentration (AC50) in test [1] was 14.8 µM (active); in test [5], 13.7 µM (active); in test [7], 9.8 µM (active). Moreover, the outcome in [2], in [3], in test [4], in [8] and in test [9] was inactive.

As for `COC(=O)C(C)Oc1ccc(Oc2ccc(Cl)cc2Cl)cc1` (centres undefined), the concentration at half-maximal activity (AC50) is 13.8 µM (active) in [1]; 14 µM (active) and 20 µM (active) in [5]; 39 µM (active) in test [7]. In addition, the outcome in test [1], in test [2], in test [3], in test [4], in [5] and in test [6] was inactive. Further, the result in [7], in test [8] and in test [9] was inactive.

Regarding `CCOC(=O)C(Cl)Cc1cc(-n2nc(C)n(C(F)F)c2=O)c(F)cc1Cl` (centres undefined), the half-maximal activity concentration (AC50) in [1] is 9.55 µM (active). For the same compound, the result in [2], in test [3], in test [4], in test [5], in test [6] and in test [7] was inactive. Also, the result in test [8], in test [9] and in [10] was inactive.

Consider `O=C(O)COc1nc(Cl)c(Cl)cc1Cl`, for which the outcome in test [1], in test [2], in test [3], in test [4], in test [5] and in [6] was inactive. Also, the outcome in [7], in test [9] and in test [10] was inactive.

Take `CC1=C(C(=O)Nc2ccccc2)SCCO1`: in test [1], the concentration at half-maximal activity (AC50) is 10.6 µM (active). The outcome in test [2], in [3], in test [4], in test [5], in test [7] and in [8] was inactive. Besides, the outcome in test [9] and in [10] was inactive.

In the case of `CCCN(CCC)c1c([N+](=O)[O-])cc(S(N)(=O)=O)cc1[N+](=O)[O-]`, the AC50 in test [1] is 38.6 µM (active) [middle of 4 runs]; in [2], 34.2 µM (active) [middle of 4 runs]; in test [3] it was 39 µM (active) and 41.1 µM (active) and 35.7 µM (active); in test [4] it was 61.2 µM (active); in [5], 31.3 µM (active) [middle of 4 runs]; in [7], 41 µM (active) and 41.8 µM (active) and 16.3 µM (active). Besides, in [9], the concentration at half-maximal activity (AC50) is 32.3 µM (active) [middle of 4 runs]. In addition, the call in test [4] was inactive.

Turning to `C=CCC1=C(C)C(OC(=O)C2C(C=C(C)C)C2(C)C)CC1=O` (centres undefined), the AC50 in test [1] is 32.2 µM (active) and 28 µM (active) and 29.1 µM (active); in test [2], 32.3 µM (active) [middle of 4 runs]; in test [3], 31.7 µM (active); in test [4] it was 105 µM (active); in test [5], 32.8 µM (active) [middle of 4 runs]; in [7] it was 39.4 µM (active) and 39 µM (active). Further, in test [9], the AC50 was 32.7 µM (active) [middle of 4 runs]. The outcome in test [3], in test [4] and in test [7] was inactive.

In the case of `COc1nc(C)nc(NC(=O)NS(=O)(=O)c2ccccc2CCC(F)(F)F)n1`, the AC50 in test [1] is 20 µM (active). Further, the result in test [1], in test [2], in [3], in test [4], in [5] and in [6] was inactive. Besides, the outcome in test [7] and in test [9] was inactive.

`Oc1ccccc1-c1ccccc1`: the result in test [1], in test [2], in test [3], in test [4], in test [5] and in [7] was inactive. The outcome in test [8] and in test [9] was inactive.

`CCOC(=O)CC(SP(=S)(OC)OC)C(=O)OCC` (centres undefined): the concentration at half-maximal activity (AC50) in [1] is 20 µM (active). The outcome in test [2], in test [3], in [4], in test [5], in test [6] and in test [7] was inactive. Further, the result in [8] and in test [9] was inactive.

As for `CCCC1COC(Cn2cncn2)(c2ccc(Cl)cc2Cl)O1` (centres undefined), the outcome in test [1], in test [2], in test [3], in [4], in [5] and in [7] was inactive. In addition, the result in test [9] was inactive.

For `CON(C)C(=O)Nc1ccc(Cl)c(Cl)c1`, the result in test [1], in [2], in test [3], in test [4], in test [5] and in test [7] was inactive. For the same compound, in [9], the outcome was inactive.

With `COc1nc(C)nc(NC(=O)NS(=O)(=O)c2ccccc2Cl)n1`, the result in test [1], in test [2], in test [3], in test [4], in test [5] and in test [7] was inactive. Also, the outcome in test [8], in test [9] and in test [10] was inactive.

The record behind these values is PubChem BioAssay (EPA / NIEHS).
